From PubChem BioAssay
USP1 inh – USP1/UAF1 (human) deubiquitinase inhibition; recombinant USP1/UAF1, Ub-Rhodamine cleavage fluorescence; AID 743255; Potency, µM (doses to about 57.1 µM), for inactives: at the highest dose activity change, negative = inhibition, actives largely listed as inhibitors; 0.23% of 390,000 active; note: potency is the fitted concentration of half-maximal effect; nearly all actives have a fitted effect of over 60% in size
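1 nM enzyme complex + cpd, 15 min RT; start with Ub-Rho 150nM final; kinetic fluorescence ex 480/em 540, 6 reads q60 s. Buffer 50mM HEPES pH 7.8, 0.5mM EDTA, 0.1 mg/ml BSA, 1mM TCEP, 0.01% Tween-20.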
PLK1 PBD inh – inhibitors of human PLK1 polo-box domain binding; P53350; Plk1 PBD binding of FITC phosphopeptide, fluorescence polarization; Potency, µM, for inactives: max response, negative = inhibition, hits mostly inhibitors; 2.8% of 360,000 active; note: potency is the fitted concentration of half-maximal effect; series mostly up to about 57 µM; nearly all actives have a fitted effect of over 65% in size
Target sequence (P53350 whole entry, looked up, the tested form may be a part): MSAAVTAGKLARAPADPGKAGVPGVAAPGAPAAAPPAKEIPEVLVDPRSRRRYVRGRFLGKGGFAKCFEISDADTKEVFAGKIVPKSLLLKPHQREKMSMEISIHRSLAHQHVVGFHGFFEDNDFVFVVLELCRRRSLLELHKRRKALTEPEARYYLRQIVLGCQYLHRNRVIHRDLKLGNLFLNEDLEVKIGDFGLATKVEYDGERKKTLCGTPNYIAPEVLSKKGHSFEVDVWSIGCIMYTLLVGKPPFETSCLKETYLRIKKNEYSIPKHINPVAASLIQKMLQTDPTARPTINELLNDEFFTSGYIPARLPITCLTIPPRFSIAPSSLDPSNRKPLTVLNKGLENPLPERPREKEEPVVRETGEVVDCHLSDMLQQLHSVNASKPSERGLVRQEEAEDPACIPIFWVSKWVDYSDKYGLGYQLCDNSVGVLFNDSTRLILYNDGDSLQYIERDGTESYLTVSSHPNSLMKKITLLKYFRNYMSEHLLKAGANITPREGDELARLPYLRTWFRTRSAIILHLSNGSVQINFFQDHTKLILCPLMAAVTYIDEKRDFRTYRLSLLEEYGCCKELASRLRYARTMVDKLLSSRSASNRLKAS
FBPA coupling cs – counter-screen for Giardia aldolase inhibitors: coupling enzyme system; coupling enzyme system counterscreen, AmpLite Red fluorescence; activity change, negative = inhibition, % at 58.2 µM, hits read low; 0.67% of 290,000 active; in the data active = activity change below about -30%
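First, compound is pin-transferred into glyceraldehyde-3-phosphate coupling-enzyme reagent at 57.5 uM final and held 10 min at RT. Next, substrate, coupling system and AmpLite Red are added. After 20 min RT, fluorescence (525/598 nm) is read.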
USP2a block – inhibitors of human ubiquitin-specific protease USP2a. AID 463254. O75604. Potency, µM (series often up to 38.3 µM), inactives show top-dose activity change, negative = inhibition, most hits filed as inhibitors. USP2 core, Ub-CHOP2 coupled fluorogenic reporter, 485/531. 0.01% of 330,000 active;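 note: potency is the fitted concentration of half-maximal effect; plate controls were DMSO wells for no effect and full inhibition by NEM control for full effect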
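Cell-free coupled assay: 10nM USP2 core preincubated 30min RT with compound in Tris-HCl pH 8.0/CaCl2/CHAPS buffer, then 25nM Ub-CHOP2 and 25nM reporter substrate; fluorescence (Ex 485/Em 531) read after 60min RT, normalized to NEM inhibition, concentration-response curves fitted.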
GALK inhibitor – blocks human galactokinase activity. Potency, µM (titrated, usually from 57.5 µM), for inactives: at the highest dose activity change, negative = inhibition, usual class: inhibitors. Purified GALK, Kinase-Glo residual ATP luminescence. P51570. 0.007% of 270,000 active; note: potency is the fitted concentration of half-maximal effect
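GALK at 5 nM final was combined with compound, 35 uM ATP and 100 uM galactose in HEPES pH8.0 with MgCl2 and DTT. The reaction ran one hour at room temperature before luminescent ATP detection.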
VDR inh – vitamin D3 receptor (human) inhibition. P11473. 0.93% of 400,000 active. Potency, µM, for the others: max response, negative = inhibition, hits mostly inhibitors. VDR-SRC2-3 peptide fluorescence polarization, 2 h; note: potency is the fitted concentration of half-maximal effect
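VDR–SRC2-3 interaction, FP format. Cmpds 23 nl via pintool, brief spin, 2 h ambient incubation.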
Active calls of the source: *; ? = inconclusive; . = no result given; ! = not confirmed by another sample. A selection: hits, their analogues and other compounds. The true share with any hit is near 3.2%. Unless noted, calls come from the whole dose curve; as a rule, active = well fitted curve in the direction sought with a large enough effect; inconclusive = small, poorly fitted or top-dose-only effect, or another doubt; inactive = no such curve, though single readings can be large; an effect the other way counts as inactive or inconclusive. Unless noted, % is set by controls: 0 for no effect and ±100 for the full control effect.

SMILES	USP1 inh	PLK1 PBD inh	FBPA coupling cs	USP2a block	GALK inhibitor	VDR inh
Cc1nc2[nH]c(=S)[nH]c2c(=O)[nH]1	?	-1%	.	.	.	-3%
CCOC(=O)c1ccc(S(=O)(=O)Nc2nc3cc(S(=O)(=O)NC4=NCCCCC4)ccc3s2)cc1	-9%	24µM*	15	-6%	-2%	?
NS(=O)(=O)Nc1ccccc1Br	.	.	-1	.	.	-8%
O=c1cc(CN2CCN(c3ccc(Cl)c(Cl)c3)CC2)c2ccccc2o1	.	3%	.	.	.	.
O=C(Cn1c(=O)oc2cc(S(=O)(=O)N3CCCC3)ccc21)Nc1ccccc1Br	-15%	1%	0	4%	.	11%
C/C(=N\NS(=O)(=O)c1ccc(Br)cc1)c1ccncc1	-13%	5.3µM*	.	4%	-7%	?
CC1(OCON)CCCc2ccccc21 (centres undefined)	?	-14%	-3	0%	.	-15%
CCn1c(O)c(/C=N/N=C2CCCC2)c2ccc(C3=NNC(=O)CC3)cc21	-11%	-3%	1	1%	5%	2%
COc1cccc(C(=S)N2CCCC2)c1OC	-14%	24µM*	-2	1%	1%	?
CCNC(=O)c1ccc(CSc2ccc(Cl)cc2)cc1	-8%	27µM*	1	2%	1%	-17%
O=C(NCCN1CCN(c2cccc(Cl)c2)CC1)c1ccc(CSc2nc3ccncc3[nH]2)cc1	-17%	-5%	3	-2%	0%	-3%
Cc1ccc(/C(C#N)=C\c2ccc(N3CCOCC3)o2)cc1	25µM*	12%	-25	2%	-1%	?
CCOc1ccc2[nH]c(=O)c(C(c3nnnn3CC3CCCO3)N3CCc4ccccc4C3)cc2c1 (centres undefined)	?	-3%	-30*	-1%	14%	23%
Clc1ccc(N=c2ssnc2Cl)nc1	-7%	0.95µM*	1	7%	2%	5.6µM*
Cc1ccc(CC(=S)N2CCOCC2)cc1	-17%	19µM*	3	10%	-4%	-30%
Cc1[nH]nc2c1C(c1ccc(F)cc1)C(C#N)=C(N)O2 (centres undefined)	-8%	-17%	5	1%	6%	1%
COc1ccc(NC(=O)c2sc3nc(N4CCOCC4)c4c(c3c2N)CCCC4)cc1	-8%	3%	.	.	.	.
C=C1C(=O)OC2C[C@@]3(C)CCCC(C)C3=CC12 (some centres undefined)	.	.	3	.	.	40µM*
CCOC(=O)c1c(N)n(-c2ccc(N)cc2)c2nc3ccccc3nc12	-19%	27µM*	1	0%	.	-24%
O=[N+]([O-])c1cccc(OCc2cn3cccnc3n2)c1	2%	27µM*	2	1%	-2%	-3%
COCCNC(=S)N1CCN(c2nc(-c3ccc(F)cc3)cs2)CC1	-20%	-13%	1	-1%	-5%	-25%
CC1(C)CCN2CCC(C)(C)c3c(O)ccc1c32	?	-12%	-30*	19%	-1%	?
COc1ccccc1N1CCN(S(=O)(=O)c2cc(C(F)(F)F)cc(C(F)(F)F)c2)CC1	-5%	-14%	-7	2%	0%	-11%
CNC(=O)Cn1nc(-c2ccc(C)cc2)c2ccccc2c1=O	-8%	12µM*	1	0%	0%	?
Cc1c(N=Cc2cc3c(cc2[N+](=O)[O-])OCO3)cccc1[N+](=O)[O-]	-11%	?	.	.	.	89µM*
SMILES	USP1 inh	PLK1 PBD inh	FBPA coupling cs	USP2a block	GALK inhibitor	VDR inh
COc1ccc(C2CC2/C(=N/O)c2ccccn2)cc1 (centres undefined)	-14%	3%	-1	0%	-2%	-6%
Cn1c(=O)c(-c2cccc(Cl)c2)nc2cncnc21	.	.	-1	.	.	1%
CCOC(=O)C(=Cc1ccc(N(C)C)cc1)C(=O)c1ccccc1	.	4%	.	.	.	.
CC1C/C(=C/c2ccccn2)C(=O)/C(=C/c2ccccn2)C1 (centres undefined)	-24%	?	-1	2%	-2%	28µM*
O=C1C=C(Nc2ccccc2)C(=O)c2ccccc21	?	1%	-19	-3%	5%	4%
c1cncc(-c2nc(NCc3ccc4c(c3)OCO4)c3ccccc3n2)c1	-20%	4%	-1	2%	6%	0%
CC(=O)Nc1ccccc1NC(=O)C/C(C)=N/NC(=O)c1ccccn1	-19%	27µM*	-4	2%	5%	-24%
COc1ccc(Cl)cc1NC(=O)CN(C1CCCCC1)S(C)(=O)=O	-21%	30µM*	-5	-1%	0%	3%
N=C1S/C(=C\c2ccccc2F)C(=O)N1c1ccc(F)cc1	-23%	-24%	2	4%	0%	2%
Cc1ccc[n+](-c2nc3ccccc3nc2C(=C=[N-])C#N)c1	-22%	2%	-3	5%	-1%	-5%
Cc1ccc(S(=O)(=O)N2c3ccccc3NC(=O)CC2C)cc1 (centres undefined)	-6%	1%	-2	0%	-3%	2%
Cc1ccc(C(c2ccccc2)c2c(C)[nH]c3ccccc23)s1 (centres undefined)	?	.	.	.	.	-1%
CC1=CC(=NOS(=O)(=O)c2ccc(C)cc2)CC(C)(C)C1	.	-1%	.	.	.	.
O=C(NCc1ccc(Cl)c(Cl)c1)c1cc(C2CCCCN2C(=O)c2ccccc2)on1 (centres undefined)	.	-11%	.	.	.	.
CS(=O)(=O)N(CC(=O)N1CCN(c2ccccc2)CC1)C1CCCCC1	-18%	27µM*	-1	-1%	-1%	?
CSS(=O)(=O)c1cccc2cccnc12	-9%	2.4µM*	-4	2%	-4%	11µM*
COc1cccc(CNC(=O)CCNC(=O)c2ccc(Br)o2)c1	-22%	13µM*	-2	-2%	-2%	?
CCOC(=O)/C(C#N)=C/c1cc2ccccc2nc1N1CCOCC1	-23%	0%	2	-6%	.	-11%
